Screening results: PubChem BioAssay, Bradner/Qi Labs at DFCI
CBX7 AlphaScr = inhibitors of human CBX7 binding to H3K27me3 peptide; normalised signal (fraction of DMSO) (concentration not given with the values); O95931; actives 1.1% (n = 66,000); AID 1224903; AlphaScreen His6-CBX7 / biotin-H3K27me3 peptide binding; active compounds read low; in the data active = normalised signal below about 0.5
Target sequence (O95931 whole entry, looked up): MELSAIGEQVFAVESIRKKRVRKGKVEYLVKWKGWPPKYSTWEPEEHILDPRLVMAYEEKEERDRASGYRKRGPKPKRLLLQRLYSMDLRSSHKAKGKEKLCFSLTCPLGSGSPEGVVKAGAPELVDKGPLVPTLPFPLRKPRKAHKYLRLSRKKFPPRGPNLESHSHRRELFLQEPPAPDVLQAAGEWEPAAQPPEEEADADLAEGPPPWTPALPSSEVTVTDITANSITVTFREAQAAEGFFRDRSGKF
* marks the source's active call; other numbers are inactive results. This excerpt belongs to a sample that is enriched for hits.

SMILES | CBX7 AlphaScr
COc1ccc(N2CCN(c3oc(COc4cccc(C)c4)nc3C#N)CC2)cc1 | 0.49*
COc1ccccc1CNc1ccc2c(c1)nc(C)n2C | 1
CCOC(=O)c1nnn(-c2nonc2N)c1CNc1ccc(OC)cc1 | 0.79
COCCN(CCOC)S(=O)(=O)c1ccc(C(=O)Nc2nnc(-c3ccc(F)cc3)o2)cc1 | 0.025*
Cc1ccn2c(Nc3ccc(C(C)C)cc3)c(-c3ccccn3)nc2c1 | 0.0075*
COc1ccc2nc(N3CCC(C(=O)NCCC(C)C)CC3)sc2c1 | 1.1
Cc1cccc2nc(-c3ccccn3)c(Nc3ccc(C(C)C)cc3)n12 | 0.11*
CCC(=O)Nc1nc(C)c(-c2csc(Nc3ncccn3)n2)s1 | 1.1
O=C(Nc1nc(-c2nc3ccccc3s2)cs1)c1ccc(S(=O)(=O)N2CCCCCC2)cc1 | 1.1
COc1cc(NC(=O)Cc2ccc(OC)c(OC)c2)c2ncccc2c1 | 1
CCc1cccc(C)c1NC(=O)CCCN1C(=O)c2cccnc2C1=O | 1
CCc1ccc(CNC(=O)CCc2cn(Cc3ccccc3)c3ccccc23)cc1 | 0.97
Cc1ccn2c(Nc3ccccc3)c(-c3cccnc3)nc2c1 | 0.94
Cc1ccc2nc(Nc3nccc(C)n3)nc(C)c2c1 | 0.99
Cc1ccc(-c2csc(NC(=O)CCCOc3ccccc3C)n2)cc1 | 1.1
COc1ccc(-n2nc3c(c2NC(=O)C2(c4ccc(Cl)cc4)CCCC2)CSC3)cc1 | 1
COCc1nnc(NC(=O)c2ccc(S(=O)(=O)N3CCOCC3)cc2)o1 | 0.69
CCOC(=O)Cn1c(=O)c(-c2cc(Br)ccc2NC)nc2cc3ccccc3cc21 | 0.84
CCc1ccc(C(=O)CC2(O)C(=O)N(Cc3ccccc3C)c3ccccc32)cc1 (configuration not stated) | 0.45*
Cc1ccc(CNC(=O)c2cc(=O)[nH]c3ccc(S(=O)(=O)N4CCCCC4)cc23)cc1 | 1
CCOC(=O)c1cnc2ccc(C)cc2c1Nc1cccc(C)c1 | 0.99
CCCOc1cccc(-c2cc(C(=O)O)c3ccccc3n2)c1 | 1.1
CCOC(=O)N1CCC(Nc2nc3ccc(C)cc3nc2-n2nc(C)cc2C)CC1 | 1.2
CC1CCN(Cc2nc(-c3ccccc3)no2)CC1 | 0.91
COc1ccccc1C(=O)Nc1c2c(nc3c1CCC3)CCCC2 | 0.95
SMILES | CBX7 AlphaScr
Cc1c(NC(=O)c2ncn[nH]2)cccc1-c1nc2cc(Cl)ccc2o1 | 0.12*
COc1ccccc1C(NC(=O)C(C)C)c1cc(Cl)c2cccnc2c1O (configuration not stated) | 0.71
CCOC(=O)c1[nH]c2c(c1Cc1ccccc1C)C(=O)CC(c1cccs1)C2 (configuration not stated) | 0.81
CC(C(=O)NC1CCCC1)C1Sc2ccccc2NC1=O (configuration not stated) | 1
CCCCN(CCCC)S(=O)(=O)c1ccc(C(=O)Nc2nnc(C)o2)cc1 | 0.0047*
O=C(NCc1nnc(SCC(=O)N2CCCc3ccccc32)o1)c1cccs1 | 1
COc1ccc(CNc2ccc(-c3nc4cc(C)ccc4s3)cc2)cc1OC | 1.1
CC(=O)Nc1ccc2c(c1)nc(C)n2Cc1ccccc1 | 1.2
CCCCN(CCCC)S(=O)(=O)c1ccc(C(=O)Nc2nnc(-c3cccs3)o2)cc1 | 0.81
CC(C)OC(=O)c1ccc(Nc2nc3ccccc3nc2NS(=O)(=O)c2ccc(Cl)cc2)cc1 | 1.1
Oc1c(C(Nc2ccccn2)c2ccccc2)ccc2cccnc12 (configuration not stated) | 0.01*
CC(C)(C)OC(=O)N1CCC(c2c(C(=O)Nc3ccccc3F)cnn2-c2ccc(F)cc2)CC1 | 0.99
Cc1ncc(CO)c2cc(-c3nnc(Nc4ccc(F)cc4)s3)c(=O)oc12 | 1
O=C1CC(NCCc2ccccn2)C(=O)N1c1ccc(Cl)cc1 (configuration not stated) | 0.17*
COc1ccc(NC2c3ccccc3C(=O)N2c2ccccc2C)cc1 (configuration not stated) | 0.91
CC(C(=O)NC1CCCCC1)C1Sc2ccccc2NC1=O (configuration not stated) | 1
Brc1ccc2nc(-c3ccccn3)c(Nc3ccccc3)n2c1 | 0.96
Cc1c(C)n(CC(O)CNCCO)c2ccccc12 (configuration not stated) | 0.92
CCOC(=O)c1cnc2ccc(C)cc2c1Nc1ccc(C)cc1 | 1.1
CCOc1ccc(CN2C(=O)c3ccccc3Sc3ccc(C(=O)NCc4ccccc4)cc32)cc1 | 0.85
O=C(NCCC1=CCCCC1)C1CCCN(c2nnc(-n3cccc3)s2)C1 (configuration not stated) | 0.94
CCc1ccc(C(=O)CSc2nnc(-c3cccc(Br)c3)o2)cc1 | 1.1
C=CCN(C(=O)Cn1c(SCc2cccc(C)c2)nc2ccncc21)c1ccccc1 | 0.96
O=P(c1ccccc1)(c1ccccc1)c1nc(-c2ccccc2Cl)oc1N1CCOCC1 | 0.98
COc1ccccc1C(CCNCc1ccc2c(c1)OCO2)c1ccc2c(c1)OCO2 (configuration not stated) | 0.79
SMILES | CBX7 AlphaScr
Fc1ccc(-c2nc3cc(C(F)(F)F)cc(Br)c3nc2-c2ccc(F)cc2)cc1 | 0.93
CCCN(CCC)S(=O)(=O)c1ccc(C(=O)Nc2nnc(C3CC3)o2)cc1 | 0.53
CCc1cc(C(=O)Cc2ccc3ccccc3n2)c(O)cc1OC | 0.34*
Cc1nnc(NC(=O)c2ccc(S(=O)(=O)N3CC(C)OC(C)C3)cc2)o1 (configuration not stated) | 0.0066*
CCN(CC)S(=O)(=O)c1ccc(C(=O)Nc2nnc(COC)o2)cc1 | 0.024*
Cc1ccc2nc(-c3ccc(N4CCOCC4)cc3)c(Nc3ccc4c(c3)OCO4)n2c1 | 0.81
COc1ccc(CSc2nc3ccccc3[nH]2)cc1 | 0.97
COc1ccc(C(=O)Nc2nc(N3C(=O)c4ccccc4C3=O)n(-c3ccccc3)n2)cc1 | 0.2*
Cc1c(NC(=O)c2ccccc2F)cccc1-c1nc2cc(Cl)ccc2o1 | 1.1
O=C(Nc1nnc(-c2ccccc2)s1)c1ccc(S(=O)(=O)N2CCOCC2)cc1 | 1
Cc1sc(-n2cccc2)c(C(=O)NCc2ccc(Cl)cc2)c1C | 0.95
COc1cccc(-n2ccnc2SCC(=O)Nc2ccccc2OC)c1 | 0.86
Fc1ccccc1CSc1nc2ccncc2n1Cc1ccc(Cl)cc1 | 1.1
CCN(C(=O)Cc1c(C(=O)O)[nH]c2ccccc12)c1cc(C)ccc1C | 0.99
Cc1ccc(C)c(NC(=O)C2CCN(S(=O)(=O)c3ccc(F)cc3)CC2)c1 | 1
CC(=O)c1cccc(Nc2nc(-c3ccccn3)cs2)c1 | 0.38*
CC1CCN(c2nc(-c3ccccc3O)nc3ccccc23)CC1 | 1
Cc1cc2cc(CCNC(=O)c3cc4ccccc4o3)c(=O)[nH]c2cc1C | 0.89
Cc1ccc(NC(=O)c2cc(S(=O)(=O)N3CCc4ccccc4C3)ccc2F)cc1F | 1
O=C(CC(C(=O)N1CCc2ccccc21)n1ccnc1)NC1CC1 (configuration not stated) | 1
Cc1ccn2c(NC(=O)c3ccc(F)cc3)c(-c3ccccc3)nc2c1 | 1.2
CCOC(=O)c1cnc2ccc(OC)cc2c1Nc1ccc2c(c1)OCCO2 | 0.47*
O=C(O)c1ccc(-c2nc(-c3cccc(Cl)c3)c(-c3ccccc3)[nH]2)cc1 | 0.72
